Tau fibril FP: blocks human tau fibril formation measured by polarization; P10636; K18 P301L tau heparin fibrillization, Alexa594 FP, 6 h; Potency, µM (top dose mostly 57.7 µM), for the others: top-dose activity, negative = inhibition, hits mostly inhibitors; actives 0.39% (n = 280,000); AID 1468; note: potency is the fitted concentration of half-maximal effect; nearly all actives have a fitted effect of over 55% in size
Target sequence (P10636 561-689 P618L limits assumed): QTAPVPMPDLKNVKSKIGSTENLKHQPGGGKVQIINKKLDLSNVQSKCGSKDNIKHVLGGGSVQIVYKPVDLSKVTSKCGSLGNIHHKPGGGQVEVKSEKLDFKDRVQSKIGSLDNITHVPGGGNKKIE
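Read-out: fluorescence polarization of Alexa 594-labeled tau (0.24 uM), 555 nm excitation, 632 nm emission. Mixtures held 15 uM unlabeled K18 P301L, compound and 20 uM heparin, pH 7 acetate buffer, incubated 6 hr at 37 C.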
Tau fibril ThT: blocks human tau fibril formation measured by thioflavin T. P10636. Potency, µM (highest dose often 57.4 µM), without a hit: at the highest dose activity, negative = inhibition, actives largely listed as inhibitors. recombinant tau K18 P301L, heparin-induced fibrillization, ThT fluorescence. actives 2.1% (n = 270,000); note: potency is the fitted concentration of half-maximal effect; nearly all actives have a fitted effect of over 55% in size
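Using a mix of unlabeled (15 uM) and Alexa 594-labeled (0.24 uM) tau K18 P301L, heparin-triggered fibrillization over 6 hr at 37 C was scored by ThT fluorescence.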
FBPA coupling cs: coupling enzyme interference in Giardia aldolase counter-screen | actives 0.67% (n = 290,000) | activity change, negative = inhibition, % at 58.2 µM, hits read low | coupling enzyme system counterscreen, AmpLite Red fluorescence | AID 2472; in the data active = activity change below about -30%
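First, compound is pin-transferred into glyceraldehyde-3-phosphate coupling-enzyme reagent at 57.5 uM final and held 10 min at RT. Next, substrate, coupling system and AmpLite Red are added. After 20 min RT, fluorescence (525/598 nm) is read.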
Tau fluor counter: counter-screen for tau fibril formation inhibitors | tau K18 P301L (four-repeat tau fragment) Alexa594 fluorescence, heparin fibrillization | Potency, µM (doses to about 57.7 µM), for the others: at the top dose activity change, negative = decrease | actives 0.93% (n = 280,000); note: potency is the fitted concentration of half-maximal effect; nearly all actives have a fitted effect of over 55% in size
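Human K18 P301L tau (15 uM unlabeled plus 0.24 uM Alexa 594-labeled, final) in 100 mM sodium acetate pH 7 was mixed with compound and 20 uM heparin and incubated 6 hr at 37 C.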
Sfp PPTase inh: Sfp phosphopantetheinyl transferase inhibition | Biochemical Sfp PPTase activity, qHTS | AID 1490 | Q9F4F7 | Potency, µM, for the others: largest response in the series, negative = inhibition, actives largely listed as inhibitors | actives 3.5% (n = 310,000);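 note: the enzyme is Sfp with the accession as filed and its product quenches rhodamine fluorescence; potency is the fitted concentration of half-maximal effect; 0% = enzyme reaction without inhibitor and -100% = no enzyme wells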
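Fluorescence-quenching assay with 15 nM Sfp, 5 uM rhodamine-CoA and 12.5 uM BHQ-2-labelled ybbR peptide in pH 7.6 Hepes/MgCl2 buffer. Enzyme was pre-incubated with compound for 15 min at room temperature. Rate was taken from the 30-min fluorescence change (525/598 nm).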
* marks the source's active call; other numbers are inactive results; ? = inconclusive; . = no result given; ! = not confirmed by another sample; [ ] = another dose, or the depositor's remark. Hits are enriched below; roughly 5.2% of the tested compounds scored in any of these assays. Unless noted, calls come from the whole dose curve; as a rule, active = well fitted curve in the direction sought with a large enough effect; inconclusive = small, poorly fitted or top-dose-only effect, or another doubt; inactive = no such curve, though single readings can be large; an effect the other way counts as inactive or inconclusive. Unless noted, % is set by controls: 0 for no effect and ±100 for the full control effect.

SMILES	Tau fibril FP	Tau fibril ThT	FBPA coupling cs	Tau fluor counter	Sfp PPTase inh
c1cncc(-c2nc(NCc3ccco3)c3ccccc3n2)c1	-2.4%	?	-5.9	-26.7%	79.4µM*
COc1ccc(Nc2c3c(nc4ccc(NC(=O)/C=C/c5cc(OC)c(OC)c(OC)c5)cc24)CCCC3)cc1OC	-1.4%	?	.	?	.
Cc1cccc(N=N/C(=C\O)C(=O)c2ccc(Br)cc2)c1	-0.4%	22.4µM*	1.0	-21.8%	-12.0%
CN(C1=C(N2CCCCC2)C(=O)c2ccccc2C1=O)c1ccccc1	3.8%	?	-27.5	?	-9.8%
COc1ccc(OC)c(NC(=O)C2CCN(S(=O)(=O)c3ccc4c(c3)CCCC(=O)N4)CC2)c1	5.1%	-1.6%	.	-10.9%	.
COc1c(-c2coc3cc4c(cc3c2=O)CC(O)C(C)(C)O4)ccc2c1C=CC(C)(C)O2 (stereo unspecified)	10.1%	-14.8%	0.6	-14.8%	-39.5%
COc1ccc(-c2nc(Cn3c(=O)cc(-c4ccccc4)c4c(C)nn(C)c43)c(C)o2)cc1OC	-10.5%	-6.5%	.	-5.4%	.
CC(=O)NC1=C(Nc2ccc(N(C)C)cc2)C(=O)c2ccccc2C1=O	.	.	-28.9	.	-14.0%
O=C(COc1ccccc1)NNC(=S)NC(=O)c1ccccc1	-6.4%	-16.2%	2.6	-6.4%	?
N#C/C(=C/c1ccc(N2CCCC2)c([N+](=O)[O-])c1)c1nc2ccccc2[nH]1	-12.5%	2.51µM*	-0.8	?	-10.4%
CN=C1S/C(=C\c2ccc(N3CCOCC3)c(F)c2)C(=O)N1C	-1.6%	?	1.0	-21.7%	20.6%
CCOc1ccc(N2C(=O)CS/C2=C(\C(Cl)=C(Cl)Cl)[N+](=O)[O-])cc1	?	15.8µM*	-1.6	?	1.6%
Cc1cccc(NC(=O)C2CC(=O)n3cnnc3S2)c1 (stereo unspecified)	2.7%	?	0.1	-10.2%	28.2µM*
O=C(N/N=C/c1ccccn1)C(=O)N1CCCCCC1	-7.6%	2.1%	5.1	6.7%	44.7µM*
COC(=O)c1ccccc1NC(=O)c1sc(N)nc1C	4.7%	-15.4%	2.7	-4.6%	-1.7%
Oc1ccccc1Nc1nc(NCc2ccco2)c2ccccc2n1	-10.0%	?	-0.8	17.8µM*[quencher]	25.1µM*
COc1ccc(NC(=O)CSc2nnc(NC(=O)C3CCC3)s2)cc1	.	.	-3.0	.	-7.7%
CCCOC(=O)CSc1ncnc2sc3c(c12)CCC(C)C3 (stereo unspecified)	-2.0%	?	.	-11.1%	.
COc1ccccc1NC(=O)c1c(N=Cc2c(O)ccc3ccccc23)cnn1C	?	?	-40.3*	?	?
N#Cc1c(-c2ccccc2)cc(C2CC2)nc1N	-4.8%	?	0.7	-18.0%	8.4%
COc1ccc(-c2cc3nc(C)c(CCC(=O)N4CCN(c5ccccc5)CC4)c(C)n3n2)c(OC)c1	14.8%	?	.	-12.7%	.
Cc1[nH]n(-c2ccccc2)c(=O)c1/C=N/Nc1nncc(-c2ccccc2)n1	2.6%	14.1µM*	-28.9	?	-26.2%
Cc1cccc(/C=N/NC(=O)c2ccc(Br)cc2)c1	-0.6%	-17.3%	-0.6	-9.7%	-3.5%
CC(C)CCCC(C)C1CC(=O)C2=C3CCC4CC(O)CCC4(C)C3CCC21C (stereo unspecified)	.	.	.	.	-11.1%
COC(=O)CCCC1=CC2=CC(=O)C(C)(OC(=O)c3cccs3)C(=O)C2=CN1Cc1ccc2c(c1)OCO2 (stereo unspecified)	?	12.6µM*!	-20.0	-8.0%[11.6 µM]	-17.3%
SMILES	Tau fibril FP	Tau fibril ThT	FBPA coupling cs	Tau fluor counter	Sfp PPTase inh
Cc1ccc(N=C2NC(=O)/C(=C/C=C/c3ccco3)S2)cc1	?	6.31µM*	-0.7	?	?
COc1ccc(Cl)cc1NC(=O)c1c(NCc2cccnc2)sc2c1CCCC2	-11.1%	17.8µM*	.	?	.
O=C(O/N=C\c1ccc(N2CCCCC2)c([N+](=O)[O-])c1)c1cccc(Cl)c1	5.7%	?	-2.0	-23.8%	-2.2%
CCN(CC)CCCC(C)n1c(-c2ccccc2)nc2c(NCCO)nc(C)nc21 (stereo unspecified)	-5.0%	-11.6%	2.2	-16.9%	24.1%
COc1cc(NC(C)=O)c2ncccc2c1[N+](=O)[O-]	-0.2%	-0.9%	-66.3*	-5.8%	-21.9%
COC(=O)/C=C1\SC(N2CCOCC2)=C(c2ccc(OC)cc2)C1=O	?	28.2µM*	5.7	-20.5%	-85.6%
COc1ccc(NC(C)=O)cc1S(=O)(=O)Nc1ccccc1C(=O)NCCc1ccccc1	.	.	5.3	.	10.7%
O=S(=O)(c1ccccc1)N1N=C(c2ccc(Br)cc2)CC1c1ccco1 (stereo unspecified)	.	.	-3.9	.	-7.6%
N#Cc1c(SCC(=O)Nc2nccs2)nc2c(c1-c1ccco1)CCCC2	-2.1%	-17.0%	0.0	-17.5%	20µM*
CCCC(=O)N(c1ccc2oc(=O)sc2c1)S(=O)(=O)c1cccs1	?	31.6µM*	1.3	-23.0%	?
CCC1CCCCN1C(=O)CSc1nnc(-c2ccc(OC)c(OC)c2)o1 (stereo unspecified)	-5.6%	-10.3%	.	-4.8%	.
O=C(NCCc1csc(-c2cccnc2)n1)c1ccc(Br)o1	2.3%	-6.1%	4.1	2.9%	20µM*
Cc1[nH]c2ccccc2c1/C=N/Nc1ccccc1[N+](=O)[O-]	?	1.78µM*	-8.4	2µM*[quencher]	-7.5%
Cc1ccc(-c2csc(=S)n2CC(=O)OCC(=O)NCc2ccco2)cc1	-1.8%	-16.3%	0.3	-2.4%	22.4µM*
CCOc1ccc(C(=S)N2CCCC2)c(OCC)c1	.	.	2.2	.	50.1µM*
Oc1ccc(N=Cc2ccc(OCc3ccccc3)cc2)cc1	12.6µM*	3.98µM*	-32.1*	?	?
CC(Cc1cccs1)NC(=O)Nc1ccc(Cl)c(Cl)c1 (stereo unspecified)	25.1µM*	-3.5%	-3.2	?	18.8%
CN(Cc1ccccc1)C(=O)Cn1c(=O)c2cccn2c2ccc(F)cc21	?	-7.1%	.	3.0%	.
CCc1ccccc1NC(=O)C1CCN(c2nn3c(=O)cc(C)nc3s2)CC1	-8.3%	?	.	-5.7%	.
O=C1N2CCCc3cccc(c32)C12Nc1ccccc1S2 (stereo unspecified)	-0.9%	-5.5%	5.6	-9.1%	50.1µM*
Cc1ccc(C(=O)Nc2ncc([N+](=O)[O-])s2)cc1	.	.	-29.4	.	-1.7%
Cc1cccc(/C=C2\CS/C(=C\c3cccc(C)c3)C2=O)c1	-2.9%	3.55µM*	0.9	-18.8%	-6.6%
CCC(CC)C(=O)Nc1nnc(S(=O)(=O)N2c3ccccc3CC2C)s1 (stereo unspecified)	-3.4%	14.1µM*	2.9	-22.0%	7.6%
COc1cc(-c2nc(-c3cccc(Cl)c3)c(-c3ccccc3)[nH]2)cc(OC)c1OC	?	-3.7%	.	?	.
